Results on 41 molecules are retold here after PubChem BioAssay (EPA / NIEHS).

The target of experiment [1] is rat Serotonin Transporter (SERT), Slc6a4 (gene 25553) (UniProt P31652). Nature of the experiment: NVS_TR_rSERT: NovaScreen (NVS) Transporter Assay for rat Serotonin Transporter (SERT) (AID 2283375). The method in brief: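 Using rat forebrain membrane SERT, test chemicals compete with a radioligand for 1 hour, and bound counts are taken by filter-based scintillation. Screening starts at 25 uM in duplicate, followed by concentration series for actives.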

Experiment [2] has as its target human Norepinephrine Transporter (NET), SLC6A2 (gene 6530) (UniProt P23975). The experiment in a line: NVS_TR_hNET: NovaScreen (NVS) Transporter Assay for human Norepinephrine Transporter (NET) (AID 2283377).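 Also: displacement of radioligand from human NET seen as loss of scintillation signal.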 In short, it runs like this: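 Cell-free radioligand binding using CHO-derived membrane protein expressing human NET, read by filter scintillation counting 1 h after dosing; loss of signal vs DMSO. Initial duplicate screen at 25 uM, actives retested in concentration series.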

Experiment [3] has as its target Estrogen receptor beta (Homo sapiens) (UniProt Q92731). The experiment in a line: OT_ER_ERbERb_1440: Odyssey Thera (OT) 24-hour HEK293T Protein-Complementation Assay for Estrogen Receptor-beta/-beta Homodimer (AID 2283380).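 Also: scored as signal increase over DMSO baseline for both agonists and antagonists.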 The method in brief:
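HEK293T cells stably expressing ER beta LBD (aa 310-547) homodimer fragment-complementation reporter, dosed 24 h. Cells formaldehyde-fixed, Draq5-stained; gain in nuclear (agonist) or nuclear plus cytoplasmic (antagonist) fluorescence versus DMSO read by laser scanning cytometry.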

Experiment [4] deals with Bile acid receptor (Homo sapiens) (UniProt Q96RI1). Nature of the experiment: OT_FXR_FXRSRC1_0480: Odyssey Thera (OT) 8-hour HEK293T Protein-Complementation Assay for Farnesoid X receptor/SRC-1 Co-activator (AID 2283383). The method in brief: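 Co-activator recruitment to FXR was measured in living HEK293T cells, where interaction of the two fused partners restored an active fluorescent reporter. Signal gain after 8 h treatment was referenced to DMSO.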

For experiment [5] the target is unchanged. The experiment in a line: OT_FXR_FXRSRC1_1440: Odyssey Thera (OT) 24-hour HEK293T Protein-Complementation Assay for Farnesoid X receptor/SRC-1 Co-activator (AID 2283384). The method in brief: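 Cell-based binding reporter: interaction of FXR with SRC-1 brings reporter fragments together, giving a fluorescence signal read 24 h after dosing of HEK293T cells.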

The target in experiment [6] is Agonist Androgen Response Element (ARE), AR (gene 367) (UniProt P10275). The experiment in a line: OT_AR_ARELUC_AG_1440: Odyssey Thera (OT) 24-hour CHO-K1 Luciferase Assay for Agonist Androgen Response Element (ARE) (AID 2283379). In short, it runs like this: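 CHO-K1 cells carrying an ARE-driven luciferase reporter were exposed to compounds for 24 h. Luminescence was then read after adding a D-luciferin/ATP mix, and activity was scored as a gain in signal over DMSO vehicle.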

Experiment [7] has as its target Estrogen receptor (Homo sapiens) (UniProt P03372). Nature of the experiment: OT_ERa_GFPERaERE_0480: Odyssey Thera (OT) 8-hour HeLa Transcription Induction Assay for Estrogen Receptor (AID 2283381; active = hit-call score of the fitted dose curve at least 0.9, where 1 is the maximum; inactive = score below 0.9). In short, it runs like this:
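Cells (HeLa) receive compound; after 8 h, reporter fluorescence is imaged and quantified by high-content analysis. Gain-of-signal relative to DMSO gives the endpoint.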

Experiment [8] shares this target. Nature of the experiment: OT_ERa_GFPERaERE_0120: Odyssey Thera (OT) 2-hour HeLa Transcription Induction Assay for Estrogen Receptor (AID 2283382). The method in brief: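 Measures ESR1 pathway reporter gain-of-signal in HeLa cells after a 2-hour treatment, detected as fluorescent protein induction by microscopy, DMSO as baseline.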
Experiment [9] addresses Norway rat Vesicular Monoamine Transporter (VMAT2), neurotransmitter transporter, Slc18a2 (gene 25549) (UniProt Q01827). The experiment in a line: NVS_TR_rVMAT2: NovaScreen (NVS) Transporter Assay for Norway rat Vesicular Monoamine Transporter (VMAT2), neurotransmitter transporter (AID 2283376).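 Also: actives lower the bound radioligand signal below the DMSO level.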 In short, it runs like this:
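Radioligand displacement binding on rat forebrain tissue preparation, filter-based scintillation read-out 1 hour after dosing. Primary screen in duplicate at 25 uM, then concentration series for actives; loss of signal versus DMSO.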

Inconclusive results are not listed. Calls of active or inactive are those of the source. The calls were made as follows, unless noted: active = hit-call score of the fitted dose curve at least 0.9, where 1 is the maximum; inconclusive = response in the unintended direction; inactive = score below 0.9.

Estrogen receptor beta (Homo sapiens), sequence (Q92731 whole entry, looked up, the tested form may be a part): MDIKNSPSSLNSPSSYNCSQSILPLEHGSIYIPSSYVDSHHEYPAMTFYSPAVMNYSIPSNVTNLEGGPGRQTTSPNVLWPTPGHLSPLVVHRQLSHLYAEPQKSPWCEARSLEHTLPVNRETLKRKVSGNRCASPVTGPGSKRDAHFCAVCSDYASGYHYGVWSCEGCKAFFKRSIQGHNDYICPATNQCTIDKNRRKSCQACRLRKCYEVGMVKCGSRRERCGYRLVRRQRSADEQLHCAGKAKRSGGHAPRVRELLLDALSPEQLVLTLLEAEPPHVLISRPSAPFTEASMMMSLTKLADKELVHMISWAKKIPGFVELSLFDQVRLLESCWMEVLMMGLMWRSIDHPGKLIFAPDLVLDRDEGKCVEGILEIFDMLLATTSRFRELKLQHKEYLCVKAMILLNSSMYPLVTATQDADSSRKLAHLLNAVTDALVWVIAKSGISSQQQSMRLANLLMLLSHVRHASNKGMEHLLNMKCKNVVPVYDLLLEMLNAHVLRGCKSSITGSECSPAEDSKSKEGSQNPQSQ
Estrogen receptor (Homo sapiens), sequence (P03372 whole entry, looked up): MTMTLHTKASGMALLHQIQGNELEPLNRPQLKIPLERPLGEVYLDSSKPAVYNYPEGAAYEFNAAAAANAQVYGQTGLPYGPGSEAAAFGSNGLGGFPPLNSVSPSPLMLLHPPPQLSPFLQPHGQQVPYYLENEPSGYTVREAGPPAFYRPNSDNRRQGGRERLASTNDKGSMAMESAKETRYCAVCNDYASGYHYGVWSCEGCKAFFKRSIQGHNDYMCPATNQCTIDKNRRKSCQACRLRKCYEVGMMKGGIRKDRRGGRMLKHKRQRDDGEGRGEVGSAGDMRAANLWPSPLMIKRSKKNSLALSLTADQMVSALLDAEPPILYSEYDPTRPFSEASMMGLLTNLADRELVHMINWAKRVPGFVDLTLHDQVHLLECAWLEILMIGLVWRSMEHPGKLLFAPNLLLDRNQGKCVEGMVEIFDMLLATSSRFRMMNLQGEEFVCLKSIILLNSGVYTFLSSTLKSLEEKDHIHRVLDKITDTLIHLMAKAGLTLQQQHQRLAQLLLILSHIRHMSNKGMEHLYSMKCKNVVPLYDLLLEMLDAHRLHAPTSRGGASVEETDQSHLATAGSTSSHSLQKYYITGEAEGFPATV
Bile acid receptor (Homo sapiens), sequence (Q96RI1 whole entry, looked up, the tested form may be a part): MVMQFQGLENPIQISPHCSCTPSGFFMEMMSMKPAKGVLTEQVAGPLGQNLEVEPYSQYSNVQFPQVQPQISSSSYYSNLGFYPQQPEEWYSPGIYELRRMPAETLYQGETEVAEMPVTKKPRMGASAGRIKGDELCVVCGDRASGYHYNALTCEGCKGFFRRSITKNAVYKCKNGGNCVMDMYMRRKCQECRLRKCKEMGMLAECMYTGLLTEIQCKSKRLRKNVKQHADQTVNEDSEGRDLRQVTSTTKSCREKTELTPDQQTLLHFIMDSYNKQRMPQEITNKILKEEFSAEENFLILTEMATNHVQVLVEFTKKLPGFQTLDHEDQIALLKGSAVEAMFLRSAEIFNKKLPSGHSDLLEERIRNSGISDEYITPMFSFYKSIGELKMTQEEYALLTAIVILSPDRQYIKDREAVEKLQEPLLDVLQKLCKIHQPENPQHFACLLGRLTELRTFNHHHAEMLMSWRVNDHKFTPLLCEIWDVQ
human Norepinephrine Transporter (NET), SLC6A2 (gene 6530), sequence (P23975 whole entry, looked up): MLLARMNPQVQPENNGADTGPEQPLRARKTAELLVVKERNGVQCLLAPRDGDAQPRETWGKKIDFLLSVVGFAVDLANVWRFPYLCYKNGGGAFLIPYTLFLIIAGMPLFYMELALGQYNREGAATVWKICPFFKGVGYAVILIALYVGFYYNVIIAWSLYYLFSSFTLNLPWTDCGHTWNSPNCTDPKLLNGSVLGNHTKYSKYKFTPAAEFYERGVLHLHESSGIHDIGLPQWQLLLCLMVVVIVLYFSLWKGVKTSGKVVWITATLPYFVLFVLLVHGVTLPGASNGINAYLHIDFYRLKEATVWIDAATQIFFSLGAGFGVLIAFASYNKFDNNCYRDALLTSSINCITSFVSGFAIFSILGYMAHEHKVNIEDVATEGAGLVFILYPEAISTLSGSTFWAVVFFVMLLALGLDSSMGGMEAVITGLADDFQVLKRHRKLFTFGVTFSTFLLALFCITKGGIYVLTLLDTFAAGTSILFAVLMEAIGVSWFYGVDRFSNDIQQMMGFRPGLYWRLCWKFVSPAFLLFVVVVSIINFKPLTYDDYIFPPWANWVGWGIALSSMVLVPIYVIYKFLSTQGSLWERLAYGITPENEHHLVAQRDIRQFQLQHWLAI
rat Serotonin Transporter (SERT), Slc6a4 (gene 25553), sequence (P31652 whole entry, looked up): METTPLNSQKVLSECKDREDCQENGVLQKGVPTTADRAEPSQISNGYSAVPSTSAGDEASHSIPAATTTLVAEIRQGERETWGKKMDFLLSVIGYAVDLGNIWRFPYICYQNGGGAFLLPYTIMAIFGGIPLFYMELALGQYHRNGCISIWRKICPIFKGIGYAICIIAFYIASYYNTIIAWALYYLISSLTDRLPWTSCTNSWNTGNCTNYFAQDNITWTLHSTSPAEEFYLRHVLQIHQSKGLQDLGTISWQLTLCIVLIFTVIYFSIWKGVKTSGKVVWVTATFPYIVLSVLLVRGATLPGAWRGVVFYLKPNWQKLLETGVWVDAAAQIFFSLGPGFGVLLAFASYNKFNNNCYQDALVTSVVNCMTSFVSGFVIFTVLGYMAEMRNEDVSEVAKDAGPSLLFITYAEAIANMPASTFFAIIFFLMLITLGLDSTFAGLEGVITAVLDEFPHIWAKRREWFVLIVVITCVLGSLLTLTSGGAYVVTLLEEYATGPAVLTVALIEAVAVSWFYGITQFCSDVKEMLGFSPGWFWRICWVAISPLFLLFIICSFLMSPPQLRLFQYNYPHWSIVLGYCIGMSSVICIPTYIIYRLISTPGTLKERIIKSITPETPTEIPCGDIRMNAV
Agonist Androgen Response Element (ARE), AR (gene 367), sequence (P10275 whole entry, looked up): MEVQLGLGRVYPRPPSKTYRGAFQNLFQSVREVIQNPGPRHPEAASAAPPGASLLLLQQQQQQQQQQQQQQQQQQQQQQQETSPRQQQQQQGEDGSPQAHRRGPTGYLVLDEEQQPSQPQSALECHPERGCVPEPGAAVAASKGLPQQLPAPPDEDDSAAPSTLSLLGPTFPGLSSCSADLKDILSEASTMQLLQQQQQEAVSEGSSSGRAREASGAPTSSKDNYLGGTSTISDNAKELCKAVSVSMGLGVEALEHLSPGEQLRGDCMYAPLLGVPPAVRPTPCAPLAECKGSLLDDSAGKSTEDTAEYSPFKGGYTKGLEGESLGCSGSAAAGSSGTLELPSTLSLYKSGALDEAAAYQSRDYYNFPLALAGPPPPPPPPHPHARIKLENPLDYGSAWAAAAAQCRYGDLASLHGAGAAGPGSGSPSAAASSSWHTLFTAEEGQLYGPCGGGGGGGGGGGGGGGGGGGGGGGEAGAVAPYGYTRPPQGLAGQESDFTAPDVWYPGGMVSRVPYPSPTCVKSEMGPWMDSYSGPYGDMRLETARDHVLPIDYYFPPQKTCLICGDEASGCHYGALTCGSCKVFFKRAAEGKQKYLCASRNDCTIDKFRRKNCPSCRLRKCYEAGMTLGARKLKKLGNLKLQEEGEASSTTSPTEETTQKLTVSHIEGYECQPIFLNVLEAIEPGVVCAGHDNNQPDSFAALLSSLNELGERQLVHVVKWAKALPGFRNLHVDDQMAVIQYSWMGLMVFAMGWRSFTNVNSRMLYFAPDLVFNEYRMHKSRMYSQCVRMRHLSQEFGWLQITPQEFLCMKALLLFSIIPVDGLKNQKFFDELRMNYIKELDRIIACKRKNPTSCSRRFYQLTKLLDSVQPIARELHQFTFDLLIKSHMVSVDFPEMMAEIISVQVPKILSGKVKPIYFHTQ
Norway rat Vesicular Monoamine Transporter (VMAT2), neurotransmitter transporter, Slc18a2 (gene 25549), sequence (Q01827 whole entry, looked up): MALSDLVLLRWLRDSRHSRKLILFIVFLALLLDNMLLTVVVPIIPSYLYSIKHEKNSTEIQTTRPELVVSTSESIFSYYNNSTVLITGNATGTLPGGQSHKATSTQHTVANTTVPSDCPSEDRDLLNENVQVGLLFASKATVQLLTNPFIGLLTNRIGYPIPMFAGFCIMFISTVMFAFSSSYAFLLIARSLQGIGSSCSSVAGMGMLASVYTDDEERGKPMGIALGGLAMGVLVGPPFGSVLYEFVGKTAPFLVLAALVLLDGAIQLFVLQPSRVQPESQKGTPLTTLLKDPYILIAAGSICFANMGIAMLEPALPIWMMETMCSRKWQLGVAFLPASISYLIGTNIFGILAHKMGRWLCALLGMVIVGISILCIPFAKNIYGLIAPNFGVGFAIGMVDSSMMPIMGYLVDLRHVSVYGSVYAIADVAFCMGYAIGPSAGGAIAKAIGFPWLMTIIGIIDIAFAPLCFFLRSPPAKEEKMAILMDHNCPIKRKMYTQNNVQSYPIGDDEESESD

Consider `CCOC(=O)[C@]1(c2ccccc2)Oc2ccccc2[C@@H]1N`, for which the concentration at half-maximal activity (AC50) is 1.23 µM (active) in experiment [1] and 1.56 µM (active) in [2]. For the same molecule, the molecule was called inactive in [3], in experiment [4] and in experiment [5].

For `Cc1cccc(N)c1N`, the concentration at half-maximal activity (AC50) in experiment [2] was 5.57 µM (active); in experiment [4], 42.8 µM (active); in experiment [5] it was 49.3 µM (active). In experiment [3], the result was inactive.

For the molecule `CC(C)(C)OOC(C)(C)CCC(C)(C)OOC(C)(C)C`, the molecule was called inactive in [3].

Turning to `CNC(=O)Oc1cccc2c1OC(C)(C)C2`, the result in experiment [6], in experiment [3], in experiment [7] and in experiment [8] was inactive.

As to `COC(=O)c1ccccc1N`, the molecule was called inactive in experiment [1], in experiment [9] and in experiment [3].

For the molecule `c1ccc2c(c1)-c1cccc3cccc-2c13`, the concentration at half-maximal activity (AC50) in experiment [3] was 50 µM (active).

`Oc1ccc2ccc3cccc4ccc1c2c34`: the AC50 in experiment [3] is 12 µM (active).

Consider `N#CC(Br)Br`, for which the call in experiment [3], in experiment [7], in [8] and in [5] was inactive.

For the molecule `CC(C)COC(=O)c1ccccc1C(=O)OCC(C)C`, the call in experiment [3] and in experiment [5] was inactive. In addition, the values for the AC50 in experiment [7], in experiment [8] and in experiment [4] were 13.7 µM (active), 13 µM (active) and 17.7 µM (active), respectively.

Regarding `Nc1cc(Cl)cc(C(=O)O)c1Cl`, in experiment [3], the call was inactive.

Turning to `O=[N+]([O-])c1ccc(Oc2ccc(Cl)cc2Cl)cc1`, in [3], the molecule was called inactive.

With `Clc1ccc(C(c2ccc(Cl)cc2)C(Cl)Cl)cc1`, the results for the AC50 in experiment [7] and in [8] were 12.2 µM (active) and 12 µM (active), respectively.

With `OCCCBr`, the result in experiment [3], in experiment [7] and in experiment [8] was inactive.

As for `ClCCOCCCl`, the outcome in experiment [3], in experiment [4] and in experiment [5] was inactive.

In the case of `CN(C)c1ccc(C(=O)c2ccc(N(C)C)cc2)cc1`, the outcome in experiment [3] was inactive. Besides, the results for the half-maximal activity concentration (AC50) in [4] and in experiment [5] were 49 µM (active) and 0.699 µM (active), respectively.

Consider `COc1cc(C=O)cc2c1[C@H](COC(N)=O)[C@]1(OC(C)=O)ON2C[C@H]2[C@@H]1N2C(C)=O`, for which the call in experiment [7] and in experiment [8] was inactive.

For `CCCCCCCCCCCCCN1CC(C)OC(C)C1` (centres undefined), the outcome in experiment [3], in [7] and in experiment [8] was inactive.

Take `Nc1ccc(Oc2ccc(N)cc2)cc1`: the call in experiment [3] was inactive.

On to `CCOc1cccc(C2(N3CCN(c4ccccc4)CC3)CCC(C)CC2)c1` (centres undefined), for which the outcome in experiment [7] and in experiment [8] was inactive.

Regarding `CCC12COCN1COC2`, the result in [7] and in experiment [8] was inactive.

For the molecule `OCCOCCO`, the result in experiment [3], in [7], in [8] and in [5] was inactive.

As to `Clc1ccc(C(c2ccc(Cl)cc2)C(Cl)(Cl)Cl)cc1`, the concentration at half-maximal activity (AC50) in [3] is 29.1 µM (active); in experiment [4], 11.2 µM (active). Moreover, in experiment [5], the outcome was inactive.

Take `c1ccc2c(c1)oc1ccccc12`: the molecule was classed as inactive in experiment [3].

Regarding `Cn1cc(-c2ccccc2)c(=O)c(-c2cccc(C(F)(F)F)c2)c1`, the molecule was classed as inactive in [7] and in experiment [8].

Regarding `OCCCl`, the outcome in [3] and in experiment [4] was inactive.

As to `CS(=O)(=O)NC(=O)c1cc(Oc2ccc(C(F)(F)F)cc2Cl)ccc1[N+](=O)[O-]`, the outcome in experiment [3] and in experiment [4] was inactive.

For the molecule `CN(C)c1ccccc1`, the call in experiment [3], in experiment [4] and in [5] was inactive.

Consider `CN(C)C(=O)Nc1ccc(Cl)cc1`, for which the call in [3] and in experiment [4] was inactive. Further, the concentration at half-maximal activity (AC50) in experiment [5] was 66.9 µM (active).

As to `Cc1ccc([N+](=O)[O-])cc1`, the outcome in experiment [3], in experiment [7] and in experiment [8] was inactive.

Consider `Nc1ccc(Cc2ccc(N)cc2)cc1`, for which the molecule was classed as inactive in experiment [4] and in [5].

As to `[O-][Cl+]O`, the molecule was called inactive in experiment [3], in [7] and in experiment [8].

On to `Clc1ccc(Cl)c(Cl)c1`, for which the call in experiment [3] was inactive.

Turning to `O=P(OCCCl)(OCCCl)OCCCl`, the molecule was called inactive in [3], in experiment [4] and in [5].

Take `CCN(CC)N=O`: the molecule was classed as inactive in experiment [4] and in [5].

In the case of `Clc1ccccc1Cl`, the AC50 in [3] was 7.71 µM (active). Besides, the molecule was called inactive in [4] and in [5].

Consider `ClC1=C(Cl)C2(Cl)C3C(Cl)C=CC3C1(Cl)C2(Cl)Cl` (centres undefined), for which the result in experiment [3], in experiment [7] and in experiment [8] was inactive.

For `CCN(CC)CCO`, the call in [3] was inactive.

Turning to `c1ccc(NNc2ccccc2)cc1`, the molecule was classed as inactive in experiment [3], in experiment [4] and in experiment [5].

Take `[As]#[In]`: the result in experiment [3] was inactive.

With `Brc1ccc(Oc2ccccc2)cc1`, the call in experiment [7] and in experiment [8] was inactive.

For `CC(O)CCO` (centres undefined), the result in [3] was inactive.

Broadly, the AC50 is the concentration giving half of the maximal activity seen.
